Source: PubChem BioAssay (several laboratories)
TAG inh – triacylglycerol accumulation inhibition | inhibition, % at 12.5 µM | H9c2 cells, Nile Red lipid (TAG) fluorescence; cells loaded with 200 µM oleic acid | hit rate 0.66% among 230,000 | AID 651582;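 active means pattern-corrected inhibition of lipid staining of at least 50% with the nuclear-stain viability signal not falling by more than 50%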
CHT PAM – allosterically activates the human high affinity choline transporter; CHT-expressing cells, membrane potential dye, choline EC20; hits give high values; LV-AA mutant CHT in HEK293 cells; B-score at 10 µM; hit rate 0.49% among 310,000; Q9GZV3;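 active means initial fluorescence not abnormally high and integrated response B-score, plate-corrected, over 3 SD above library mean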
CHT block – inhibits the human high affinity choline transporter | Q9GZV3 | CHT-expressing cells, membrane potential dye, choline response; hits give low values | B-score at 10 µM | hit rate 0.86% among 310,000;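 active means B-score over 3 SD under the library average, and starting fluorescence ratio not unusually high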;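 further: choline stimulus applied at its EC90 after an EC20 pre-addition; B-score computed on integrated fluorescence ratio after choline addition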
Kir21 inh – Kir2.1 (mouse) channel inhibition; hit rate 0.85% among 310,000; P35561; B-score at 10 µM; HEK293-Kir2.1, FluxOR thallium flux fluorescence; hits give low values;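 active means fluorescence ratio B-score at or below minus 3 SD of library scores, with starting-brightness B-score within 2 SD, cut at about -4.2 in these data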;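 further: channel flux triggered by added potassium and thallium sulfate stimulus; B-score of peak minus minimum fluorescence over baseline after thallium stimulus; more negative B-score means stronger Kir2.1 block with less thallium influx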
Target sequence (P35561 whole entry, looked up): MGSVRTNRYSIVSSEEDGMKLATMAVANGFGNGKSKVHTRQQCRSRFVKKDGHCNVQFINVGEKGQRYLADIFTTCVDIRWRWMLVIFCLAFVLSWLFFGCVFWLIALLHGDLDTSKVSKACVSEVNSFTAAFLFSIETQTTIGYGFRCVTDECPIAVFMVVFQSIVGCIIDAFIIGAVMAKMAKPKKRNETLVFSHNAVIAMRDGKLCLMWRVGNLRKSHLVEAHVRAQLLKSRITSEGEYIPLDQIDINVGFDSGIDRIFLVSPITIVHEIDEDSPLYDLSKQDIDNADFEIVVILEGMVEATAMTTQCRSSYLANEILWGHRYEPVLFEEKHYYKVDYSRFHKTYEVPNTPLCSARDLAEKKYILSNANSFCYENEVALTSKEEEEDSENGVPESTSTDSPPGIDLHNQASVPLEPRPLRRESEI
Of the large screens only hits and unclear results are named; the others gave an inactive call. This is a sample that favours compounds with a hit; in the whole collection about 2% have one here.

COc1cc(CNCCc2ccc3c(c2)OCO3)cc(OC)c1OC	none
O=C([O-])c1ccc(-[n+]2c(-c3ccccc3)cc(-c3ccccc3)cc2-c2ccccc2)cc1	none (no result: TAG inh)
O=C(O)c1cc[c]([Hg][Cl])cc1	CHT block -6.1 (no result: Kir21 inh)
CC[C@@H](O)C[C@H]1CCC[C@@]2(C[C@@H]3OC(=O)/C=C/[C@@](C)(O)[C@@H](O)[C@H](C)[C@@H](O)[C@H](OC4CCC(N(C)C)C(C)O4)[C@@H](O)[C@](C)(O)CCCCC/C=C/[C@@H]4CC(C)(C)O[C@@]4(O)C[C@H](O2)[C@H]3C)O1 (stereo partly specified)	TAG inh 58 (no result: CHT PAM, CHT block, Kir21 inh)
COC(=O)C1=C(c2ccc(OCc3ccccc3)c(F)c2)C[C@@H]2CC[C@H]1N2C	none (no result: CHT PAM, CHT block, Kir21 inh)
O=C1NC(=O)N(c2ccc3c(c2)OCO3)C(=O)/C1=C/c1ccc(N2CCCCC2)o1	Kir21 inh -4.3 (no result: TAG inh)
N=C1c2ccccc2CN1c1ncccn1	CHT PAM 7.9
Clc1ccc(COC(Cn2ccnc2)c2ccc(Cl)cc2Cl)c(Cl)c1 (stereo unspecified)	none
COCCNCCOc1ccc(C(C)(C)c2ccccc2)cc1	Kir21 inh -12 (no result: TAG inh)
O=[N+]([O-])c1ccc(N2CCNCC2)c2ncccc12	none (no result: TAG inh, CHT PAM, CHT block)
CCCCCSc1cc(OC)c(CCNC)cc1OC	Kir21 inh -8.9
COC(=O)CC1=C(C(=O)OC)C2(C(=O)N(C)c3ccccc32)C(C#N)=C(N)O1 (stereo unspecified)	none
CC1=C(N2CC2)C(=O)C(CO)=C(N2CC2)C1=O	none (no result: CHT PAM, CHT block, Kir21 inh)
CC1C(=O)OC2CCN3CC4OC4(COC(=O)C(C)(O)C1(C)O)C23 (stereo unspecified)	none (no result: CHT PAM, CHT block, Kir21 inh)
COc1ccc(CN2CCCC(C(=O)c3ccc(Cl)cc3)C2)c(O)c1 (stereo unspecified)	Kir21 inh -11
CS(=O)(=O)c1ccc(C2=C(CNC(=O)c3cccs3)[C@H]3CC[C@@H](C2)N3CCOc2ccccc2)cc1	none (no result: CHT PAM, CHT block, Kir21 inh)
CN(C)C=C1C(=O)N(C2CCCCC2)C(=O)N(C2CCCCC2)C1=O	CHT block -5.4
O=C1NC2NC(=O)N([N+](=O)[O-])C2N1 (stereo unspecified)	none
Clc1ccc(CNCCc2ccc3c(c2)OCO3)cc1	Kir21 inh -8.8 (no result: TAG inh)
CCOc1cccc(CNCCc2c(C)[nH]c3ccc(OC(F)(F)F)cc23)c1O	Kir21 inh -13 (no result: TAG inh)
COC1=C(C)C(=O)C2=C(C1=O)C(CO)N1C(C#N)C3CC4C(C1C2N1CCOC41)N3C (stereo unspecified)	TAG inh 83 (no result: CHT PAM, CHT block, Kir21 inh)
COc1ccc(CCNCc2ccc(SC)cc2)cc1	Kir21 inh -5.5 (no result: TAG inh)
CC(=O)N1N=C2C3CCN(CC3)C2C1c1ccc(F)cc1 (stereo unspecified)	none
N#CCC(=O)NN1Cc2ccccc2C1=N	none (no result: TAG inh)
O=C1NC(=O)N(c2ccc3c(c2)OCO3)C(=O)/C1=C\c1ccsc1	none
CC(=O)OC(C)(C)/C=C/C(=O)C(C)(O)C1[C@H](O)C[C@@]2(C)C3CC=C4C(CC[C@@H](O)C4(C)C)[C@]3(CO)C(=O)C[C@]12C (stereo partly specified)	CHT PAM 8.7 (no result: TAG inh)
CCCCn1c(O)c(/C=C2/C=CC=N2)c(=O)[nH]c1=O	none
COc1ccc2[nH]c(C)c(CCNCc3cccnc3)c2c1	none (no result: CHT PAM, CHT block, Kir21 inh)
COc1ccc(C(CNC(=O)CCc2ccsc2)N(C)C)cc1 (stereo unspecified)	none (no result: TAG inh)
O=S(=O)(c1ccc(F)cc1)N1CCCCC1c1cccnc1 (stereo unspecified)	Kir21 inh -4.9
Cc1ccc(CC(=O)N2CCN(Cc3ccccc3)CC2)cc1	none (no result: TAG inh)
C[C@H]1CCCC(=O)CCC/C=C/c2cc(O)cc(O)c2C(=O)O1	Kir21 inh -4.4
CC1([N+](=O)[O-])COP(=O)(Nc2cccc(Cl)c2)OC1 (stereo unspecified)	none (no result: CHT PAM, CHT block, Kir21 inh)
C=C1C(=O)O[C@@H]2C[C@@H](C)[C@@H]3C=CC(=O)[C@@]3(C)[C@@H](O)[C@H]12	TAG inh 72, Kir21 inh -4.3
CC(=O)c1c(O)n(-c2cccc(Cl)c2)c(=O)[nH]c1=O (tested in a mixture with another compound)	none
CCCCCCCSc1cc(OC)c(CCNC)cc1OC	Kir21 inh -9.8
O=[N+]([O-])c1ccccc1-c1cc(-c2ccccc2)cc(-c2ccccc2)[n+]1Cc1ccccc1Cl	CHT block -5.3, Kir21 inh -9.1 (no result: TAG inh)
CCOc1ccc(-c2cc(C(=O)N3CCC4(CC3)OCCO4)c3ccccc3n2)cc1	none (no result: CHT PAM, CHT block, Kir21 inh)
CC(=O)OC(C)(C)/C=C/C(=O)C(C)(O)C1C(O)CC2(C)C3CC=C4C(CC(O)C(=O)C4(C)C)C3(C)C(=O)CC12C (stereo unspecified)	none (no result: CHT PAM, CHT block, Kir21 inh)
CC(=O)OC1C(O)C(C)OC(OC2C(OC(=O)C3CCC4C(C3)OC3(CC(OC(=O)/C=C/c5ccccc5)C(C)CO3)C43CO3)OC(C)C(O)C2OC(C)=O)C1O (stereo unspecified)	none (no result: CHT PAM, CHT block, Kir21 inh)
CC(C)n1c(O)c(C2c3cc(Cl)ccc3Oc3[nH]c(=O)n(C(C)C)c(=O)c32)c(=O)[nH]c1=O (stereo unspecified)	Kir21 inh -4.3 (no result: CHT PAM, CHT block)
COc1ccc(Br)cc1CNCCc1ccc2c(c1)OCO2	Kir21 inh -4.5
O=C(C(=O)N1CCOCC1)c1cn(Cc2ccc(F)cc2)c2ccccc12	none
COC(COC(N)=O)C1=C(N2CC2)C(=O)C(C)=C(N2CC2)C1=O (stereo unspecified)	TAG inh 60 (no result: CHT PAM, CHT block, Kir21 inh)
CN1CCN(c2ccc([N+](=O)[O-])c3cccnc23)CC1	CHT PAM 7.1 (no result: TAG inh)
CC(=O)OC1C(=O)OCC23CCC4(C)OC4C2OC2CC(OC(=O)C=CC=CC(=O)OCCC1C)C3(C)C21CO1 (stereo unspecified)	none (no result: CHT PAM, CHT block, Kir21 inh)
O=c1c2ccccc2nc(-c2ccccc2Cl)n1-c1cccc(O)c1	none (no result: TAG inh)
Clc1cccc(CNCCc2ccc3c(c2)OCO3)c1	none (no result: TAG inh)
COc1ccc(CNCCc2ccccc2F)c(OC)c1C	Kir21 inh -5.5
O=S(=O)(c1ccc(F)cc1)N1CCCC1c1cccnc1 (stereo unspecified)	none
C=C1C(C)C2C(Cc3ccccc3)NC(=O)C23OC(=O)/C=C/C(O)CCCC(C)C/C=C/C3C1O (stereo unspecified)	none (no result: CHT PAM, CHT block, Kir21 inh)
CCCOc1ccc(C(=O)NC(=S)N2C[C@H]3C[C@H](C2)c2cccc(=O)n2C3)cc1	none (no result: TAG inh)
O=C(O)C1CN2CCC1CC2 (stereo unspecified)	none (no result: TAG inh)
Cc1ccccc1CN1CCN(Cc2ccccc2)CC1	Kir21 inh -4.7 (no result: TAG inh)
Cc1cccc(N=C2c3cc([N+](=O)[O-])ccc3-c3c2cc([N+](=O)[O-])cc3[N+](=O)[O-])c1	TAG inh 62 (no result: CHT PAM, CHT block, Kir21 inh)
COc1ccc(-[n+]2c(-c3ccccc3)cc(-c3ccccc3)cc2-c2ccccc2)cc1	Kir21 inh -7.5 (no result: TAG inh)
C[C@H]1CCC/C=C/[C@@H]2C[C@H](O)C[C@H]2[C@H](O)/C=C/C(=O)O1	none (no result: Kir21 inh)
Cc1ccc(C(C)C)c(OCC#CCN2CCCC2)c1	Kir21 inh -4.2
